Compound activity (PubChem BioAssay)
Most compounds without a hit are left out; they make up all but 4.1% or so of the library.
DAX1 inh-1 = NR0B1 (DAX1) inhibition; P51843; HEK293 Gal4-DAX1 luciferase reporter, luminescence; inhibition, % at 6.75 µM; hit rate 0.99% among 340,000;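 active = inhibition above the mean over all tested compounds plus 3 SD, cut at about 4.2% in these data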;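 note: 0% = DAX1-transfected cells with DMSO and 100% = empty-vector control cells with DMSO; inhibition shows as a rise in luminescence from relieved DAX1 repression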
Target sequence (P51843 207-470 limits assumed): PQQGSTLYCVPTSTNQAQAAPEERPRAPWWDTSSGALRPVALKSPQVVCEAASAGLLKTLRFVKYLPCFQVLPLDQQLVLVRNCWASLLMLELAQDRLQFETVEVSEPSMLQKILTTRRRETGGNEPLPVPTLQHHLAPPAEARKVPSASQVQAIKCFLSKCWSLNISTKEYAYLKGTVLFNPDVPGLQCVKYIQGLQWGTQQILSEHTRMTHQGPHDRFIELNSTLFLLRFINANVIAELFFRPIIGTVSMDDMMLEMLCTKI
ssDAF-12 act = S. stercoralis DAF-12 activation, primary screen; activation, % at 6.8 µM; AID 652126; hit rate 1% among 370,000; HEK293 ssDAF-12/GRIP1 lit1-tk-luc reporter, luminescence; % of 3 µM dafachronic acid response;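 active = activation above the mean over all tested compounds plus 3 SD, cut at about 0.9% in these data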;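 note: 0% = DMSO-only wells and 100% = 3 µM delta7-dafachronic acid wells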
hcDAF-12 act = H. contortus DAF-12 activation, primary screen; HEK293 hcDAF-12 lit1-tk-luc reporter, luminescence; 0% DMSO, 100% Δ7-dafachronic acid; activation, % at 6.8 µM; hit rate 1.4% among 370,000; AID 652067;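 active = activation above the mean of all tested compounds plus 3 SD, cut at about 5.5% in these data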;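 note: 100% = response to 3 µM Δ7-dafachronic acid high control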
DAX1 inh-2 = DAX1 (NR0B1) inhibition, primary screen | HEK293T StAR-luciferase reporter, SF-1/DAX-1 repression relief | inhibition, % at 6.8 µM | hit rate 1.1% among 370,000;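 active = inhibition above the mean over all tested compounds plus 3 SD, cut at about 3.6% in these data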;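 note: 0% = DAX-1 cells with DMSO and 100% = cells lacking DAX-1 with DMSO; higher inhibition means more luminescence from relief of DAX-1 repression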
hgDAF-12 ag = activates the H. glycines DAF-12 receptor ligand-binding domain; activation, % at 6.8 µM; AID 687014; hit rate 1.8% among 370,000; HEK293 GAL4-hgDAF12 UAS-luciferase reporter, agonist luminescence; normalized to butyrate control;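 active = activation above a cutoff set at the mean of all screened compounds plus 3 SD, cut at about 10% in these data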;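 note: 0% = DMSO wells and 100% = sodium butyrate wells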
Numbers without * were called inactive; / = no result shown.

SMILES	DAX1 inh-1	ssDAF-12 act	hcDAF-12 act	DAX1 inh-2	hgDAF-12 ag
O=C1CC(NNc2ccccc2)C(=O)N1c1ccccc1 (stereo not drawn)	1.6	-0.5	6.3*	1.0	0.2
CC1=N/C(=C\c2ccc(OC(C)C)cc2)C(=O)N1c1ccc(C(=O)O)cc1	-1.3	1.9*	-3.3	-0.5	1.8
CCOC(=O)[C@@H]1c2[nH]c3ccccc3c2C[C@@]2(C(=O)OC)C=CCN12	/	1.5*	2.9	0.1	0.7
Cc1cccc(N2CCN(CC(O)COc3ccccc3)CC2)c1 (stereo not drawn)	4.8*	-1.6	-1.8	-0.3	2.7
C/C(=N\NC(=O)c1ccccc1[N+](=O)[O-])c1ccc(Br)s1	-0.4	-1.2	-1.3	0.1	1.0
CCC(C)N(C(=O)CSc1nnc(-c2ccco2)n1C)C1CCS(=O)(=O)C1 (stereo not drawn)	4.6*	-0.8	-1.2	-1.1	1.9
Cn1cnc(NCc2ccccc2)c1[N+](=O)[O-]	/	3.4*	0.9	-0.5	0.1
C=CCN1C(=O)[C@H](CC(=O)N2CCCC2)[C@@]2(C(=O)OCC)CCCC=C12	/	-0.8	-1.0	-1.1	3.4
C[C@@H]1ON(C)[C@H]2C[C@H]3c4[nH]c5ccc(-c6ccc7c(c6)OCO7)cc5c4CCN3C(=O)[C@@H]12	0.8	-1.4	-0.1	-2.4	3.1
CCN=C1NC(CCc2ccccc2)C(C(=O)OC)=C(C)N1Cc1ccc(C(F)(F)F)cc1 (stereo not drawn)	/	-0.9	-0.2	0.2	-0.4
O=C(Nc1nnc(C2CC2)s1)c1cccs1	0.4	-0.4	0.8	3.8*	5.0
COc1ccc(NC(=O)N(C)C[C@H]2Oc3ccc(NC(=O)CCN4CCOCC4)cc3C(=O)N([C@@H](C)CO)C[C@H]2C)cc1	0.1	-1.4	1.5	0.1	0.4
O=C(Nc1cccc(Cl)c1)OC1CCC12CCC(c1ccccc1)CC2 (stereo not drawn)	/	-1.6	1.1	-1.1	-0.6
Cc1cc(=O)[nH]c(=S)n1-c1ccccc1	0.0	0.9*	2.1	2.1	9.2
COc1ccc(-c2csc(Nc3ccc(C)cn3)n2)cc1	0.7	-1.1	0.8	1.1	12.1*
Cn1cc([C@]2(O)C(=O)Nc3ccc(F)cc32)c2ccccc21	/	1.2*	1.9	-0.7	2.1
Cc1ccc(CC(=O)c2ccc(Cl)cc2)cc1	1.1	-0.7	3.1	0.2	0.8
COc1cccc(CNc2cnc3ccccc3c2)c1O	-0.9	0.1	3.1	1.9	8.9
CCc1nnc(NC(=O)CSc2nc3[nH]ncc3c(=O)[nH]2)s1	-0.5	-1.4	1.0	-0.2	-0.1
Cc1cc(C)c2c(c1)c1nnc(SCCN3CCCCC3)nc1n2C	-2.2	1.6*	6.1*	1.5	5.8
C=CCOc1ccc(C(=O)n2cc(C(=O)OC)c3ccccc32)cc1	-1.3	-1.4	-0.3	-0.2	-1.1
Cn1c(=O)oc2ccc(S(=O)(=O)Nc3ccc(Cl)cc3[N+](=O)[O-])cc21	/	-1.1	0.8	0.8	2.6
Cc1onc(-c2c(F)cccc2Cl)c1C(=O)OCC(=O)NC1CC1	1.1	-1.6	-0.2	-0.1	-4.4
C[N+]1(CCC(=O)c2ccccc2)CCCCC1	0.7	1.7*	-0.6	-0.3	-3.4
O=C(c1cc2cc(Cl)ccc2oc1=O)N1CCOCC1	-1.0	-0.8	-0.8	-0.1	0.4
SMILES	DAX1 inh-1	ssDAF-12 act	hcDAF-12 act	DAX1 inh-2	hgDAF-12 ag
O=C(Cc1ccc(NC(=O)C2CCN(C(=O)C3CC3)CC2)cc1)Nc1ccc(C(=O)N2CCOCC2)cc1	1.0	-0.6	1.1	-0.4	1.1
CC(=O)Oc1cc2c(s1)CCN(C(C(=O)C1CC1)c1ccccc1F)C2 (stereo not drawn)	/	-1.4	-0.9	0.0	-1.1
Cc1ccc(S(=O)(=O)Nc2nc(-c3ccccc3)cs2)cc1	0.7	-0.8	-1.5	0.1	0.1
CC(C)(C)c1ccc(C#C[C@@H]2C=C[C@H]3OC(=O)CC/C=C/CCC(=O)OC[C@H]3O2)cc1	/	-1.1	0.5	1.0	-0.9
CCOc1ccc(CN2CCN(C/C=C/c3ccc(OC)cc3)CC2CCO)cc1 (stereo not drawn)	1.9	-1.2	-0.8	-0.3	-2.7
Cn1c(N/N=C/c2c[nH]c3ccccc23)nc2ccccc21	0.8	0.6	5.6*	0.5	-0.8
CNC(=O)Nc1ccc2nc(C)sc2c1	0.0	-1.5	2.9	0.5	2.4
Cc1ccc2nc3n(c(=O)c2c1)-c1cc2ccccc2cc1C(=O)NC3Cc1ccccc1 (stereo not drawn)	0.0	-1.4	0.1	3.9*	2.3
Cc1ccsc1/C=C(\C#N)C(=O)Nc1c(C)n(C)n(-c2ccccc2)c1=O	4.8*	-1.7	-0.2	1.2	0.3
COc1ccc(Cl)cc1NC(=O)/C=C\C(=O)O	1.7	0.9*	5.1	-0.6	1.5
O=C(Nc1ccccn1)c1cccc(S(=O)(=O)N2CCOCC2)c1	1.5	-1.0	-0.7	0.7	-0.5
Cc1ccc(S(=O)(=O)NCc2ccc3c(c2)OCO3)cc1	/	-0.8	1.1	-0.2	4.7
CN(c1cccnc1)c1ccc(NC(=O)Cc2c[nH]c3ccccc23)cc1Br	/	1.5*	6.5*	0.2	6.3
CCc1ccc2nc3n[nH]c(N)c3cc2c1	1.2	-0.7	3.8	2.9	11.3*
CCC(CC)c1nnc(NC(=O)c2cc([N+](=O)[O-])ccc2N2CCOCC2)s1	1.0	-0.7	-1.2	-1.0	5.3
COc1ccc(C2Nc3ccccc3C(=O)N2Cc2ccccc2)cc1COc1ccc(NC(C)=O)cc1 (stereo not drawn)	/	-1.6	-2.5	/	-6.1
c1ccc(Cn2nc(-c3ccccc3)nc2-c2ccccc2)cc1	0.1	0.8	1.9	-0.1	1.1
O=C(Cc1ccccc1)NNc1ccc2ccccc2c1	3.0	-0.2	5.9*	2.0	0.8
COc1cccc(NC(=O)CN(C)C(=O)C2=COCCO2)c1	1.0	-0.7	3.7	3.0	0.7
Cc1ccc2nc(-c3ccco3)c(Cc3ccsc3)n2c1	/	-0.6	0.6	-0.4	3.4
CC(C)CNC(=O)OCc1cn(Cc2cccc(F)c2F)nn1	/	-0.6	-0.3	0.8	0.1
CC1=CCC(C(=O)O)C(C(=O)Nc2cccnc2)C1 (stereo not drawn)	2.8	1.7*	2.1	0.8	1.8
Cc1ccc(/C=N/N2CCN(c3ccccn3)CC2)o1	4.7*	-0.1	-0.7	1.2	2.6
COC(=O)[C@]12CCCCC=C1N(Cc1ccc(Cl)cc1Cl)C(=O)[C@H](CC(=O)NCc1cccc(C(F)(F)F)c1)C2	/	-0.6	-0.9	-1.4	3.3
COC(=O)[C@]12C[C@H](CC(=O)N3CCN(C(=O)C4CC4)CC3)C(=O)N(Cc3ccc(Cl)cc3Cl)C1=C[C@H](C(C)(C)C)O[C@@H]2C	/	-1.5	-2.5	-1.1	-2.5
